Screens deposited in PubChem BioAssay by National Center for Advancing Translational Sciences (NCATS).
D2 PAM-1: HTS Assay for Positive Allosteric Modulators of the Human D2 Dopamine Receptor: Primary Screen for Potentiators. AID 485347, 2010. HEK293 T-REx D2, calcium flux, EC20 dopamine potentiation. 0.34% of 340,000 active. potentiation, % at 10 µM. D(2) dopamine receptor (Homo sapiens), P14416;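 active = potentiation over 3 SD above the plate norm, cut at about 30% in these data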
Target sequence (P14416 whole entry, looked up): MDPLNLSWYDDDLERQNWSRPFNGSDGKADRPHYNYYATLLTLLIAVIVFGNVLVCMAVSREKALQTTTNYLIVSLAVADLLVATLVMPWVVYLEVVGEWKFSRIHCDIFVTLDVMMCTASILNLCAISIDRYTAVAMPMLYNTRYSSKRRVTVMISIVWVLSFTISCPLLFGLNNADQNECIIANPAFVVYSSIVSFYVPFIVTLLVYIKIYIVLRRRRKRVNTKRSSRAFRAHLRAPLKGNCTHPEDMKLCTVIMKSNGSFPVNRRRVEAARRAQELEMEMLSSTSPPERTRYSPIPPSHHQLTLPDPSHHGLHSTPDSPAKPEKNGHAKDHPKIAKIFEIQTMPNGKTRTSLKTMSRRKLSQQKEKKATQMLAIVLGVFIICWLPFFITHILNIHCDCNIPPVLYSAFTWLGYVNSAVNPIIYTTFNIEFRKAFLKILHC
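Using a no-wash calcium dye in inducible, force-coupled HEK293 Trex cells expressing D2, we tracked fluorescence each second for 180 s after compound, then for 180 s after EC20 dopamine to detect augmented signalling.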
D2 ag-1: HTS Assay for Allosteric Agonists of the Human D2 Dopamine Receptor: Primary Screen for Agonists; D(2) dopamine receptor (Homo sapiens), P14416; activation, % at 2 µM; HEK293 T-REx D2 cells, calcium flux agonist mode; 0.53% of 340,000 active;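 active = activation over 3 SD above normal in the single-dose calcium agonist read, cut at about 30% in these data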
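Agonism scored from kinetic calcium signal (1 read/sec, 180 s) following compound pin transfer, after a 10 s baseline. Cells: HEK293 Trex line expressing inducible D2 receptor coupled to calcium, dye-loaded after overnight culture at 30 C.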
D2 PAM-2: Beta-Arrestin HTS for Positive Allosteric Modulators of the Human D2 Dopamine Receptor: Potentiators; D(2) dopamine receptor (Homo sapiens), P14416; DiscoveRx D2 beta-arrestin cells, luminescence, 90 min; 100% = 57 uM dopamine signal; potentiation, % (test concentration not listed); 0.23% of 360,000 active; AID 624464, 2012; in the data active = potentiation above about 50%
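PathHunter beta-arrestin assay in DiscoveRx D2 cells. Compounds were added with an EC20 of dopamine (50 nM final) for 90 min at 37 deg C. Luminescence was read 1 h after detection reagent, with 57 uM dopamine as the EC100 control.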
D2 antagonist: HTS Assay for Allosteric Antagonists of the Human D2 Dopamine Receptor: Primary Screen for Antagonists. inhibition, % at 10 µM. 2% of 340,000 active. HEK293 TREx D2 cells, calcium flux, dopamine EC80; in the data active = inhibition above about 30%; inactive = below that, where a call was filed
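Inhibition of EC80 dopamine-driven calcium flux, recorded kinetically, defines activity here; cells are a tetracycline-induced HEK293 T-REx line expressing force-coupled D2.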
D2 ag-2: Beta-Arrestin HTS for Positive Allosteric Modulators of the Human D2 Dopamine Receptor: Agonists. DiscoveRx PathHunter D2 beta-arrestin, luminescence, 90 min; 100% = 57 uM dopamine signal. 0.084% of 360,000 active. activation, % (test concentration not listed). AID 624465, 2012; in the data active = activation above about 40%
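DiscoveRx PathHunter D2 beta-arrestin cells (2,100/well) attached overnight, then compound-stimulated 90 min at 37 C in HBSS/10 mM HEPES/0.1% Tween-20 buffer; beta-galactosidase complementation read by luminescence after 1 h at ambient temperature. Dopamine 57 uM final (EC100) as control.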
Numbers stand for hits; i = inactive; ? = inconclusive; nt = not tested or not shown. Sampled rows, rich in hits. Any-hit rate of the full collection: about 2.4%.

SMILES	D2 PAM-1	D2 ag-1	D2 PAM-2	D2 antagonist	D2 ag-2
CC(=O)c1c(C)[nH]c(C(=O)OCC(=O)Nc2ccccc2Cl)c1C	i	i	i	i	i
CCc1nn(CC(=O)N2CCCCC2)c(=O)c2cc3occc3n12	i	i	nt	nt	nt
Cc1cc(C)cc(C(=O)NCC(=O)OCN2C(=O)c3ccccc3C2=O)c1	i	i	i	44.1	i
CC(C)=CCN1CCN(Cc2cccn2-c2ccccn2)CC1CCO (stereo not given)	i	i	i	99	i
COc1ccccc1N1CCN(CC(O)COc2ccc3c(c2)CCC3)CC1 (stereo not given)	i	i	i	80	i
COc1ccc(Br)cc1CNC(=O)CCSCc1ccc(C)cc1	i	i	nt	nt	nt
COCCCn1c(=O)c2sccc2n(Cc2cccc(C)c2)c1=O	i	i	i	41	i
COc1ccc(C2/C=C\CN(C(=O)c3ccc(C)cc3)[C@H](Cc3ccccc3)C(=O)N2Cc2ccc(F)cc2)cc1 (stereo not given in full)	i	i	i	41.0	i
CCCCNC(=O)C1CCC(Cn2c(=O)c3sccc3n(CC(=O)N3CCCC3)c2=O)CC1 (stereo not given)	i	i	nt	nt	nt
CC(C)C(=O)NC(C)C(c1cccs1)N1CCN(c2ccccc2)CC1 (stereo not given)	i	i	i	i	i
CCn1c(=N)c(C(=O)NCC2CCCO2)cc2c(=O)n3cc(C)ccc3nc21 (stereo not given)	i	i	nt	nt	nt
COc1ccc(OC)c(Nc2sc(C(=O)c3ccccc3)c(N)c2S(=O)(=O)c2ccccc2)c1	i	i	nt	nt	nt
CCN(CC)C(=O)COc1ccc2oc(C)c(C(=O)OC(C)C)c2c1	i	i	i	31	i
Oc1ccc[n+](/C=C\c2ccccc2)c1	i	i	i	37.9	i
Cn1c(CSCc2ccccc2Cl)nnc1SCC(=O)Nc1nccs1	i	i	i	60	i
CCOc1ncccc1C(=O)Nc1nnc(C2CC2)s1	37	i	i	i	i
CC(C)CC(=O)N1CCC(N2CCN(c3ccccc3)CC2)CC1	i	i	?	i	?
COc1cccc(C(=O)C2CCCN(C/C=C/c3ccccc3OC)C2)c1 (stereo not given)	i	i	i	i	i
C/C(CCc1ccc2c(c1)OCO2)=N\N=C1\NC(=O)CC(C(=O)Nc2ccccc2F)S1 (stereo not given)	i	i	i	40.4	i
Cc1ccc(N2C(=O)C(Cl)=C(Nc3c(C)n(C)n(-c4ccccc4)c3=O)C2=O)cc1	i	i	i	32.3	i
Cc1sc2nc(CSc3ccccc3)nc(N3CCN(C)CC3)c2c1C	i	i	i	89.9	i
O=C(CSc1cn(CCNC(=O)c2c(F)cccc2F)c2ccccc12)Nc1ccccc1F	i	i	nt	nt	nt
O=C(c1ccccc1)N1CCN(CC(O)COc2ccc(Br)cc2)CC1 (stereo not given)	i	i	i	i	i
O=C(N/N=C/c1c(F)cccc1Cl)c1ccc(Cn2cc(Br)cn2)o1	i	i	i	i	i
Cc1cccc(C)c1OC(=O)C(c1ccccc1)c1ccccc1	i	i	i	i	i
SMILES	D2 PAM-1	D2 ag-1	D2 PAM-2	D2 antagonist	D2 ag-2
O=C(O)CCC(C(=O)O)N1C(=O)C2C3CCC(C3)C2C1=O (stereo not given)	nt	nt	i	nt	i
O=C(NCCc1nc2ccccc2n1Cc1ccc(Cl)cc1Cl)c1ccco1	i	i	nt	nt	nt
O=S(=O)(Nc1c(O)ccc2ccccc12)c1ccccc1	nt	nt	i	nt	42
CCN(Cc1ccccc1)S(=O)(=O)c1ccc(C(=O)Nc2nnc(-c3ccccc3OC)o2)cc1	i	i	i	42	i
Cc1cc(C)c(C#N)c(SCc2ccccc2C)n1	i	i	i	34	i
NS(=O)(=O)c1ccc(CCNC(=O)COc2ccc3c4c(c(=O)oc3c2)CCC4)cc1	40	i	i	i	i
Cc1ccc(C(=O)O/N=C/c2c(N3CCOCC3)n(C)c3ccccc23)cc1	i	i	85	i	?
CC(=O)Nc1ccc(S(=O)(=O)N(C)c2ccc(OCC(=O)Nc3ccccc3C(C)=O)cc2)cc1	i	i	i	i	i
CC(C)OCc1cc(CN2CCN(c3ccccc3)CC2)c(O)c2ncccc12	i	i	nt	nt	nt
